This passage reports inhibition results from PubChem BioAssay AID435022 (Sanford-Burnham Center for Chemical Genomics, 2010).

The term inhibition denotes the drop in the measured response relative to a control, in per cent.

In all, about 330,000 compounds went through this assay and about 1,100 (0.33%) were called active. Shown is part of a subset that was picked to be rich in actives. A number with no mark means an inactive call. No stated cut-off is given here; in the data, active means inhibition above about 35%; inactive means the rest.

The experiment can be described thus: inhibitors of PMA/ionomycin-induced NF-kB reporter, 697 cells, primary screen, B-cell NF-kB inhibitor project, cell-based, luminescence, uHTS (AID 435022). To be noted: 697 B-cell NF-kB luciferase reporter, 16 h, at 4 µM, active compounds read high.
As to `CC1(C)Cc2c(cnn2-c2cccc(F)c2)C(NC(=O)c2cc[n+]([O-])cc2)C1` (stereo not given), the inhibition was -12.6%.

`C=CCSc1nc(N)cc(=O)[nH]1`: the inhibition was 36.8% (active).

Turning to `CN=c1scc(-c2cc(OC)ccc2OC)n1/N=C/c1c(C)[nH]c2ccccc12`, the inhibition is -18%.

Regarding `C[C@@]12C(=O)N(c3cccc(Br)c3)C(=O)N1[C@H](c1ccc(Cl)cc1)[C@@H]1C(=O)N(C3CCCCC3)C(=O)[C@@H]12`, the inhibition was -15.6%.

Consider `Cn1c(=O)n(C)c2cc(C(=O)Nc3ccc(Br)cc3)ccc21`, for which the inhibition is 9.51%.

For the compound `CC(=O)Nc1ccc(S(=O)(=O)NC2(C(F)(F)F)C(=O)Nc3c2c(=O)[nH]c(=O)n3Cc2ccccc2)cc1` (stereo not given), the inhibition was 3.75%.

`Cn1c(=O)cc(SCC(=O)N2CCCC2)c2cc(Cl)ccc21`: the inhibition was 52.4% (active).

Regarding `CC(C)n1cnc2c(Nc3cccc(Cl)c3)nc(N(CCO)CCCO)nc21`, the inhibition is -41.1%.

With `COc1ccc(C2C=C(c3ccc(Br)cc3)Nc3nc(NS(C)(=O)=O)nn32)cc1` (stereo not given), the inhibition is 8.48%.

Consider `Cc1nc(Cl)c(C#N)c2c1CCCC2`, for which the inhibition was 22.3%.

Take `CC1CCN(S(=O)(=O)c2ccc3c(c2)n(C)c(=O)n3C)CC1`: the inhibition is 7.77%.

For `CC(NCc1cccs1)C(=O)Nc1cc(Cl)cc(Cl)c1` (stereo not given), the inhibition was 7.31%.

Regarding `COC(=O)Cn1c2ccc(C)cc2c2nc(C)sc21`, the inhibition was 20.4%.

In the case of `CN(Cc1nc(-c2cnccn2)no1)Cc1n[nH]c2c1CCCCC2`, the inhibition was 2.89%.

`COc1cc(F)c(C2=CC(=O)CC(C)(C)C2)cc1F`: the inhibition is 4.27%.

Take `CCC(C)(C(=O)Nc1ccccc1C)N(C(=O)CNC(C)=O)c1ccc(C)cc1` (stereo not given): the inhibition was 14.7%.

With `Cn1c(=O)cc(SCC(=O)N2CCN(C(=O)c3ccco3)CC2)c2ccccc21`, the inhibition was -1.63%.

For the compound `COc1ccc(CNC(=O)C[C@H]2C[C@H](C(=O)N3CCOCC3)[C@@]3(C)c4[nH]c5cc(CCC(=O)N(C)C)ccc5c4CCN3C2=O)cc1OC`, the inhibition was 11.5%.

For the compound `O=S1(=O)N=C(N(CCO)/N=C/c2ccccc2F)c2ccccc21`, the inhibition was 11.3%.

`Cc1cccc(C(=O)Nc2ccc(CC(=O)O)cc2)c1`: the inhibition is 40.2% (active).

On to `COc1ccccc1OCc1nnc(SCC(N)=O)n1-c1ccccc1`, for which the inhibition was -18.9%.

For `O=C(O)CCn1c(O)c(C=C2N=c3ccccc3=N2)sc1=S`, the inhibition is 55.2% (active).

`O=c1cc(-c2ccccc2)nc(N2CCCCC2)[nH]1`: the inhibition was 11.5%.

With `COc1ccc(C(=O)NC2CC(C)(C)Cc3c2cnn3-c2ccccc2C)o1` (stereo not given), the inhibition is 4.57%.

With `Cc1[nH][nH]c(=O)c1C(c1ccc(-c2ccc(Cl)cc2)o1)c1c(C)[nH][nH]c1=O`, the inhibition was 15.2%.

On to `CC(C)C[C@@H](N)c1nnc(SCC(=O)c2ccc(Cl)cc2)o1`, for which the inhibition was 67.6% (active).

In the case of `CCOC(=O)C1CCN(C(=O)CSc2cc(=O)n(C)c3ccccc23)CC1`, the inhibition was 25%.

As for `COc1ccc(CNC(=O)C2CCC(CNc3c(N4CCOCC4)c(=O)c3=O)CC2)cc1` (stereo not given), the inhibition was -4.3%.

Consider `O=C(CSC1=NS(=O)(=O)c2cc(F)ccc2N1)Nc1ccccc1F`, for which the inhibition is 1.35%.

Take `O=C(C1CCC1)N1CCc2cc(S(=O)(=O)NCc3cccnc3)ccc21`: the inhibition was -30.3%.

In the case of `Cc1ccc(-n2ncc3c2CCCC3NC(=O)c2cnccn2)cc1C` (stereo not given), the inhibition is -27.6%.

As to `Cc1ccc(O)c(NC(=S)NC(=O)COc2ccc(Br)cc2)c1`, the inhibition is -17.9%.

For `O=C(Cc1ccccc1)N1CCN(S(=O)(=O)c2ccc([N+](=O)[O-])cc2)CC1`, the inhibition is 4.38%.

For `COc1cc2c(cc1OC)CN(C(=O)c1ccc(S(=O)(=O)N3CCCCCC3)cc1)CC2`, the inhibition is 22.3%.

On to `C=CC1=C(C(=O)O)N2C(=O)[C@@H](NC(=O)/C(=N/OCC(=O)O)c3csc(N)n3)[C@H]2SC1`, for which the inhibition was 21.7%.

In the case of `C/C(=N\Nc1nc(Nc2ccccc2)nc(N2CCOCC2)n1)c1cccs1`, the inhibition is 39.3% (active).

For `Cn1c(CCc2ccccc2)nnc1SCC(N)=O`, the inhibition is -1.05%.

For `O=C(C(NS(=O)(=O)c1cccc2nsnc12)c1ccccc1)N1CCN(c2ccccc2)CC1` (stereo not given), the inhibition is -0.239%.

Consider `CC1CN(C(=S)Nc2ccc(Br)cc2Cl)CC(C)O1` (stereo not given), for which the inhibition is -8.08%.

For the compound `CCN1/C(=C\c2ccc3ccccc3[n+]2CC)Sc2cc(C)ccc21`, the inhibition was 65% (active).

As to `CC(C)(C)c1ccc(Oc2ccc(N)cc2)cc1`, the inhibition is 79% (active).

Turning to `COc1cc2c(cc1OC)CN(C(=O)c1cc(=O)c3ccccc3o1)CC2`, the inhibition was -14.7%.

`COc1ccc(C=C(C#N)C#N)c(CSc2ccccn2)c1`: the inhibition is 7.7%.

For `Cc1ccc(C)n1-c1ccncc1`, the inhibition is 8.79%.

Consider `COc1ccc(-c2cc(C(=O)NCCCN3CCOCC3)no2)cc1`, for which the inhibition was 28.1%.

Regarding `Cc1cccc(C(=O)Nc2ccc(Oc3cnccn3)cc2)c1`, the inhibition was -6.59%.

For `Cc1cc(C(F)(F)F)nc(SCC(=O)Nc2nccs2)n1`, the inhibition is -18.2%.

For the compound `COc1ccc(C(=O)n2nc(-c3ccc(C)cc3)nc2N)cc1OC`, the inhibition was 7.38%.

On to `O=C(O)c1n[nH]nc1-c1ccccc1`, for which the inhibition is 14.7%.

In the case of `CN(C(=O)COc1nnc(-c2cccs2)c(-c2cccs2)n1)c1ccccc1`, the inhibition is 2.99%.

For the compound `Cn1c(-c2ccc(F)cc2)cc2onc(-c3ccccc3Cl)c2c1=O`, the inhibition is -275%.

As for `Cc1[nH]nc(SCC(=O)NCC(C)C)c1[N+](=O)[O-]`, the inhibition was 9.07%.

Turning to `CC(=O)c1nc2ccccc2n1Cc1ccccc1`, the inhibition was 3.31%.

For the compound `O=C(NC(Nc1nc2ccc([N+](=O)[O-])cc2s1)(C(F)(F)F)C(F)(F)F)c1ccccc1`, the inhibition was 99.5% (active).

As for `O=C(O)CN(Cc1ccco1)S(=O)(=O)c1ccccc1`, the inhibition was 18.8%.

For `COC(=O)/C(C#N)=C/c1occc1C`, the inhibition is 5.66%.

Take `CC1CCCCN1C(=O)Cn1c(=O)oc2cc(S(=O)(=O)N3CCCCC3)ccc21` (stereo not given): the inhibition was 4.87%.

On to `CC1=C(C(=O)OC2CCCCC2)C(c2cccnc2)n2ncnc2N1` (stereo not given), for which the inhibition is -21.7%.

In the case of `Cn1c(=O)n(C)c2cc(C(=O)Nc3ccc4c(c3)OCO4)ccc21`, the inhibition was 37.8% (active).

With `C=CCN1C(=NC(=O)COc2ccccc2)SC2CS(=O)(=O)CC21` (stereo not given), the inhibition is -20.6%.
